Compound activity deposited in PubChem by National Center for Advancing Translational Sciences (NCATS).
NPC1 prom act: activators of NPC1 promoter; 320,000 tested, 2.4% active; Potency, µM (doses to about 9.22 µM), inactives show top-dose activation, most hits filed as activators; AID 485313; Huh7 NPC1 promoter luciferase reporter, 24 h; further: % of control where 0% means no effect; nearly all actives have a fitted effect of over 60% in size
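Readout is luciferase luminescence, reflecting NPC1 promoter activation in stably transfected Huh7 cells after 24 h compound exposure at 37 °C in reduced-serum medium with 10% FBS.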
Rab9 prom act: activates the Rab9 promoter; Potency, µM (doses to about 9.22 µM), for the others: at the top dose activation, negative = inhibition, most hits filed as activators; Huh7 Rab9 promoter-luciferase reporter, luminescence, 24 h; 320,000 tested, 2.8% active; further: % of control where 0% means no effect; nearly all actives have a fitted effect of over 60% in size
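Rab9 promoter-driven luciferase in stably transfected Huh7 cells; 1500 cells/well rested 2 h, exposed to compound in DMSO for 24 h at 37 °C, 5% CO2. Luminescence read 10 min after adding luciferase reagent at ambient temperature.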
KinaseGlo FLuc: counter-screen: inhibitors of Kinase-Glo firefly luciferase | Q27757 | Kinase-Glo luciferase, ATP luminescence, 8 min | Potency, µM (titrated, usually from 38.3 µM), without a hit: at the top dose activity change, negative = inhibition, usual class: inhibitors | 200,000 tested, 0.28% active; further: on the % scale 0 is the no-effect control and ±100 the full control effect; nearly all actives have a fitted effect of over 60% in size
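Kinase-Glo luciferase light output from ATP and luciferin was measured with 10 uM ATP, within the enzyme's linear range. Buffer: 50 mM imidazole pH 7.2, 50 mM KCl, 7 mM MgCl2, 0.01% Tween 20, 0.05% BSA; luminescence read after 8 min at ambient temperature.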
FLuc counter: firefly luciferase modulation, counter-screen for miR-21 project. 360,000 tested, 6.9% active. P08659. Potency, µM (highest dose often 57.5 µM), without a hit: at the highest dose activity change, negative = inhibition, usual class: inhibitors. purified FLuc, Km substrates, luminescence inhibition;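 further: plate controls were vehicle for no effect and reference inhibitor for full effect; nearly all actives have a fitted effect of over 55% in size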
Target sequence (P08659 whole entry, looked up): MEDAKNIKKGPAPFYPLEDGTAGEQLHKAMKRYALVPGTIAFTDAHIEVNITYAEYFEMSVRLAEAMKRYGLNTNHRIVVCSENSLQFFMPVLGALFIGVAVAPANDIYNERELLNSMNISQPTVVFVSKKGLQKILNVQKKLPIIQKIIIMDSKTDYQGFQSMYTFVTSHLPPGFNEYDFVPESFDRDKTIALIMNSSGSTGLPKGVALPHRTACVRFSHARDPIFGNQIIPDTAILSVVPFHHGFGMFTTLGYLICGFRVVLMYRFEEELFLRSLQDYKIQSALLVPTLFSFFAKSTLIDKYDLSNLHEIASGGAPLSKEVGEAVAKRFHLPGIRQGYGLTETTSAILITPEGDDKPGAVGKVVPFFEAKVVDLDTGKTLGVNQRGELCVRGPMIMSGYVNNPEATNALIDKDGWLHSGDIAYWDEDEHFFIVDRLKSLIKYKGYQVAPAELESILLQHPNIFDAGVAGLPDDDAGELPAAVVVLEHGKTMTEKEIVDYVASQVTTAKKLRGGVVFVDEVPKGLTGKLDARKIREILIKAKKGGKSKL
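Purified P. pyralis luciferase, 10 nM final, with Km-level 10 uM D-luciferin and 10 uM ATP in 50 mM Tris acetate pH 7.5, 10 mM Mg acetate, 0.01% Tween-20, 0.05% BSA; 6-point qHTS titration about 60 µM downward; luminescence read.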
ELG1 genotoxic: induces genotoxicity in HEK293T cells with luciferase-tagged ELG1; AID 504466; 330,000 tested, 1.3% active; HEK293T ELG1-luciferase reporter, luminescence, 16 h; Potency, µM (top dose mostly 46 µM), for the others: at the highest dose activity change, positive = activation, hits mostly activators; further: % of control where 0% means no effect; nearly all actives have a fitted effect of over 60% in size
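16 hr compound incubation (37 °C, 5% CO2) of HEK293T cells carrying luciferase-tagged ELG1; luciferase then measured by ONE-Glo luminescence after 30 min at RT.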
SMN2 splice enh: SMN2 splice variant enhancement. HEK293 SMN2-luciferase splicing reporter, luminescence, 30-36 h. Potency, µM (doses to about 46.1 µM), inactives show top-dose activity change, positive = activation, most hits filed as activators. 210,000 tested, 2.8% active. AID 1458; further: % of control where 0% means no effect; nearly all actives have a fitted effect of over 55% in size
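HEK293 cells carry an SMN2 […]–luciferase reporter in which exon 7 inclusion puts luciferase in frame. Cells were plated 10-12 h before compound addition, then incubated 30-36 h at 37C. ONE-Glo luminescence was read; sodium butyrate at 4.5 mM final served as control.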
* hit, by the source's call; ? = inconclusive; . = no result shown; [ ] = another dose, or the depositor's remark. Sampled rows, rich in hits. Any-hit rate of the full collection: about 7.4%. The call rests on the fitted dose curve; in most records, active means well fitted curve in the direction sought with a large enough effect; inconclusive means small, poorly fitted or top-dose-only effect, or another doubt; inactive means no such curve, though single readings can be large; an effect the other way counts as inactive or inconclusive. Potency means the concentration at half of the fitted maximal effect.

SMILES	NPC1 prom act	Rab9 prom act	KinaseGlo FLuc	FLuc counter	ELG1 genotoxic	SMN2 splice enh
COc1cc(C2NC(=O)NC(C)=C2C(=O)Nc2cc(C)cc(C)c2)ccc1O (configuration not stated)	.	.	.	-2%	.	-4%
CC(=O)Nc1ccc(C(=O)Nc2nc(-c3ccccn3)cs2)cc1	-5%	-14%	0%	?	-9%	11%
Cc1ccc(N/N=C/c2cccnc2)cc1	?	?	-3%	17µM*	?	?
COc1ccc2oc(=O)c(C(=O)Nc3cccc(C(=O)O)c3)cc2c1	.	.	.	-101%	.	0.79µM*
Cc1cc(NC(=O)c2ccoc2C)ccc1Br	?	?	.	7.6µM*	?	.
CCN1CCN(C(=O)Cn2ncc3c4ccccc4n(Cc4c(C)cc(C)cc4C)c3c2=O)CC1	.	.	.	-8%	.	2%
O=C(CN1C(=O)c2ccccc2S1(=O)=O)NC1CCCCCC1	13%	27%	-1%	?	2%	16%
Oc1ccc(-c2nccc(-c3ccc(Br)cc3)n2)cc1	-7%	0%[1.84 µM]	.	?	11%	.
C=C1CCO[C@@]2([C@H](O)[C@@](C)(O)CO)NC(=O)[C@]1(O)NC2=O	.	.	0%[7.66 µM]	.	.	-6%[9.22 µM]
N#C/C(=C\c1ccc(O)c([N+](=O)[O-])c1)c1nc2ccccc2s1	-2%	0%	-4%	13µM*	-9%	-58%
COc1ccc2nc(NC(=O)CN3C(=O)NC4(CCCCC4)C3=O)sc2c1	2%	22%	.	15µM*	-3%	.
CC(=O)Oc1ccc(C(=O)Nc2ccccc2C(=O)Nc2ccc(C(=O)O)cc2)cc1	4%	1%	.	2.4µM*	-1%	.
O=C(Nc1ccc(F)cc1)c1ncn(-c2ccccc2)n1	.	.	.	11µM*	.	14µM*
Cc1ccc(N(Cc2ccccc2)C(=O)c2ccc(F)cc2)cc1	2%	0%	.	0%	4%	.
O=C(N/N=C/c1cn(Cc2ccccc2)c2ccccc12)c1cc(O)cc(O)c1	-4%	-7%	.	24µM*	3%	.
Cc1ccc(NC(=O)c2ccccc2OCC(=O)c2ccccc2)cc1	0%	0%	-4%	13µM*	13%	24%
COCC1CCN(C(=O)c2cc(COc3cncc(Cl)c3)on2)C1 (configuration not stated)	-2%	3%	.	0%	-5%	.
CN(C)S(=O)(=O)c1cccc(NC(=O)COC(=O)/C=C/c2ccc3c(c2)OCO3)c1	-1%	5%	1%	12µM*	10%	6%
COc1ccc2nc(C)cc(SCC(=O)N/N=C/c3ccccc3)c2c1	-2%	-4%	1%	-2%	-1%	3%
COc1cc(NS(=O)(=O)c2ccc(-c3cc(C)no3)cc2)cc(OC)c1	.	.	.	0%	.	.
CCOc1ccc(NC(=O)c2nsc(Cl)c2Cl)cc1	2.2µM*	1.4µM*	-3%	4.8µM*	4.6µM*	.
O=C(O)CCSc1nnc(-c2ccc(Cl)cc2Cl)o1	.	.	.	0.85µM*	.	-30%
Cc1cccc2nc(COc3ccc(Cl)c4cccnc34)cn12	21%	?	-3%	12µM*	?	?
C=C(C)CSc1nc2sc3c(c2c(=O)n1Cc1ccccc1)CC(C)(CC)OC3 (configuration not stated)	.	.	.	-7%	.	-21%
COc1cccc(NC(=O)Nn2cnnc2)c1	-2%	0%	.	2%	1%	.
SMILES	NPC1 prom act	Rab9 prom act	KinaseGlo FLuc	FLuc counter	ELG1 genotoxic	SMN2 splice enh
CCn1c(SCC(=O)O)nnc1-c1ccccc1OC	4.5µM*	3.2µM*	-6%	13µM*	23µM*	.
CS(=O)(=O)N(Cc1ccc(Cl)cc1)c1ccc(C(=O)NCCSc2ccccn2)cc1	1%	4%	1%	2%	-5%	-3%[1.84 µM]
Cc1ccc(-c2cc(C(=O)NCc3ccco3)no2)cc1	2.8µM*	2.2µM*	0%	?	?	?
CC(C)(C=O)C1=CC(=O)c2ccccc2C1=O	-30%	-34%	1%	?	-8%	-16%
CCCCNC(=O)O[C@H]1C[C@@H]2CCN3C(=O)CCC(C)(C)[C@H](C1)[C@H]23	0%	-2%	.	1%	0%	.
O=C(Nc1ccccc1)Nc1cccc(NC(=O)Nc2ccccc2)c1F	27%	25%	.	?	10%	.
O=C(O)c1cc(NC(=O)c2ccccc2F)cc(NC(=O)c2ccccc2F)c1	-2%	8%	.	0%	2%	.
COc1cc(/C=C(\C#N)c2nc3c(s2)CCCC3)ccc1O	?	?	-7%	6µM*	11µM*	22µM*
CC(C)c1ccc(NCCC(=O)c2ccc(Br)cc2)cc1	5%	9%	1%	2%	1%	-6%
CCOC(=O)c1sc(-c2ccc(Br)cc2)cc1N	2.2µM*	2.8µM*	-1%	4.8µM*	?	13µM*
COc1cccc(C(=O)O/N=C(\N)c2ccc(C)cc2)c1	3.2µM*	26%	.	1.9µM*	?	.
Cc1ccc(NC(=O)Cc2nnc(SCC(=O)Nc3ccc(N4CCOCC4)cc3)n2C)cc1	2%	0%	.	12µM*	5%	.
Cc1ccc(NC(=O)c2c(NC(=O)C(F)(F)F)sc3c2CCCCC3)cc1	.	.	.	11µM*	.	-43%
COc1cc(/C=C2\SC(N)=NC2=O)cc(Br)c1O	0%	-3%	.	-10%	2%	.
Cn1c(=O)n(-c2ccc3c(c2)OCO3)c2nc(-c3ccccc3)nc(C(N)=O)c21	.	.	.	-9%	.	0%
CC(=O)Nc1ccc(NC(=O)Nc2ccc(C)c(C)c2)cc1	-1%	15%	-4%	-2%	?	7%
COc1cccc(-c2csc(NC(=O)C3CC3)n2)c1	?	?	1%	11µM*	12µM*	25%
Cc1c(CC(=O)N[C@@H](CCCNC(N)=O)C(=O)O)c(=O)oc2cc3oc4c(c3cc12)CCCC4	-1%	-7%	.	17µM*	0%	.
Cc1ccccc1NC(=S)NNC(=O)c1ccoc1C	?	?	1%	-1%	4%	-1%
CCn1cc(Br)c(C(=O)Nc2ccc(F)cc2F)n1	?	?	.	?	12%	.
O=C(Nc1ccccc1)c1cccnc1N1CCCC1	5%	-4%	-1%	0%	1%	-10%
Cc1ccc(NC(=O)c2ccc3ccccc3n2)nc1	2.5µM*	3.5µM*	-13%	1.7µM*	9.2µM*	3.2µM*
Cc1onc(-c2ccccc2)c1C(=O)Nc1nc(-c2cc(F)ccc2F)cs1	-3%	-2%	-6%	?	?	11%
Cc1ccc(NC(=O)c2cnn(-c3ccccc3)c2C)cc1	0.32µM*	0.4µM*	.	1.1µM*	1.5µM*	.
COc1ccc(NC(=O)CSc2nccn2Cc2ccco2)c(OC)c1	21%	?	.	19µM*	?	.
